Data from PubChem BioAssay AID977624 (Broad Institute, 2014).
Hit rate of the full screen: of about 1,800 compounds, fewer than 10 were called active. About 44% were inconclusive and are not listed.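 How the source made its calls: active means compound lowering the normal-ribosome reporter at least twice as much as the humanized-ribosome reporter, growth loss under a set limit; inconclusive means no clear call, values can overlap the other calls; inactive means the rest.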 Only a sample is shown.

Assay: growth inhibition of wild-type GFP E. coli, dose response, h34 mutant RFP, cherry-pick (AID 977624)
Conditions: E. coli wild-type GFP strain growth, fluorescence, 24 h; series mostly up to 50 µM

outcome, inactive:
O=C1CN(C(=O)c2ccc(Cl)c(S(=O)(=O)N3CCc4ccccc43)c2)c2ccccc2N1
COc1ccccc1C1CCN(C(=O)c2ccco2)CC1
Cc1ccccc1SCC(=O)OCC(=O)Nc1sccc1C(N)=O
COc1ccc(-c2csc3ncn(-c4ccc(C)cc4)c(=O)c23)cc1OC
O=C(COC(=O)C12CC3CC(CC(O)(C3)C1)C2)NCCc1ccc(Cl)cc1
CCCc1c(C(=O)Nc2ccc(OC)cc2)cnn1-c1ccccc1
C=CCn1c(SCC(=O)Nc2ccc3c(c2)OCCO3)nnc1-c1ccco1
C[C@@H]1CCCCO[C@H](CN(C)C(=O)CCCN(C)C)[C@@H](C)CN([C@@H](C)CO)C(=O)c2cc(NC(=O)Nc3cccc4ccccc34)ccc2O1
CCn1nc(Cc2cccc3ccccc23)c(C#N)c1N
O=S(=O)(NCC1CCCO1)c1ccc(-c2ccc(Cl)cc2)cc1 (stereo not drawn)
Cc1ccccc1COc1ccc(-c2nn[nH]n2)cc1
CCc1ccc2[nH]c(C(=O)Nc3ccc4c(c3)OCO4)cc2c1
COc1ccc(Cl)cc1NC(=O)C1Cc2ccccc2CN1S(C)(=O)=O (stereo not drawn)
CC(C)(C)c1ccc(-c2noc(CCC(=O)NCc3ccco3)n2)cc1
CN(Cc1nnc(-c2ccc(F)cc2)o1)c1ccccc1
Cc1ccc(Cn2cnc3ccccc32)cc1
O=C(CSc1ccc(-c2cccnc2)nn1)N1CCCc2ccccc21
O=C1c2ccccc2C(c2nnnn2C2CCCCC2)N1CCc1ccc(O)cc1 (stereo not drawn)
CCOC(=O)C1CCCN(Cc2c(Cl)cccc2Cl)C1 (stereo not drawn)
CCOc1ccc2nc(SCC(=O)Nc3nonc3C)[nH]c2c1
CCCCCc1nnc(NC(=O)C2COc3ccccc3O2)s1 (stereo not drawn)
O=C(Cc1cccc(NC(=O)C2CCCN(C(=O)CCc3ccccc3)C2)c1)Nc1cccc(C(=O)N2CCCCC2)c1 (stereo not drawn)
CCN(CC)CCn1c(SCC(=O)Nc2cccc(OC)c2)nc2c(sc3ccccc32)c1=O
COc1ccccc1CCNC(=O)c1cccc(NC(=O)CC2SC(N3CCCCC3)=NC2=O)c1 (stereo not drawn)
Cc1cc(C(=O)COC(=O)CNC(=O)c2ccccc2)c(C)n1CC1CCCO1 (stereo not drawn)
COc1ccc(NC(=O)c2cccc(Oc3ccc([N+](=O)[O-])cc3Cl)c2)cc1
Cc1ccc(S(=O)(=O)Nc2ccc3c(c2)C(=O)N([C@@H](C)CO)C[C@@H](C)[C@H](CN(C)C(=O)c2ccccc2)OCCCC[C@@H](C)O3)cc1
CCOc1ccc(CN(C)C(=O)c2ccc(NS(=O)(=O)c3ccc4[nH]c(=O)[nH]c4c3)cc2)cc1
CCc1nc2ccccc2n1CCc1ccccc1
CCc1cc(C(=O)N2CCCC(C(=O)c3cccc4ccccc34)C2)n(C)n1 (stereo not drawn)
C=C(C)Cn1c(=O)c2c(nc3n2CCCN3Cc2ccccc2)n(C)c1=O
O=C(O)CCN(Cc1ccccc1)S(=O)(=O)c1ccccc1Cl
NC(=O)CSc1nc2cc([N+](=O)[O-])ccc2n1-c1cccc(C(F)(F)F)c1
CCC(C(=O)NCCc1ccc(C)cc1)n1nc(C)c2c(C)n(-c3ccccc3)nc2c1=O (stereo not drawn)
CCOc1ccccc1OCCCC(=O)N1CCN(S(=O)(=O)c2cc(F)ccc2F)CC1
CN(Cc1ccc(F)cc1)C(=O)CN1CCN(S(=O)(=O)c2ccc3c(c2)OCCCO3)CC1
Cc1cccc(-c2nsc(SCC(=O)NCC3CCCO3)n2)c1 (stereo not drawn)
Cc1cc(C)n2nc(C(=O)Nc3cccc(S(=O)(=O)N(C)c4ccccc4)c3)nc2n1
CC(=O)c1ccc(N2CCN(C(=O)C3CCN(S(=O)(=O)c4ccc5c(c4)CC(C)N5C(C)=O)CC3)CC2)cc1 (stereo not drawn)
Cc1cc(C)c(NC(=O)C(C)c2cccc(C(=O)c3ccccc3)c2)c(C)c1 (stereo not drawn)
COCC#Cc1ccc2c(c1)O[C@H](CN(C)C(=O)c1ccccc1)[C@@H](C)CN([C@H](C)CO)S2(=O)=O
C=CCn1c(SCc2n[nH]c(=S)n2-c2ccccc2)nnc1-c1ccccc1
CC(=O)c1ccccc1OCCOCCOCCOc1ccccc1C(C)=O
Brc1ccccc1CN1CCC(Cc2ccccc2)CC1
CCn1cc(CCC(=O)NCCc2ccccc2)c2ccccc21
COc1ccccc1N(C)S(=O)(=O)c1ccc(Cl)c(C(=O)NC2=NCCS2)c1
O=C(COC(=O)CNC(=O)c1ccc(F)cc1)Nc1cccc(S(=O)(=O)N2CCCC2)c1
COC(=O)c1ccc2nc(-c3cccc(Br)c3)c(Cc3ccsc3)n2c1
COc1cccc(C(=O)C2CCCN(C/C=C/c3ccccc3OC)C2)c1 (stereo not drawn)
O=C(NCc1ccccc1)c1cc(S(=O)(=O)N2CCCCC2)ccc1N1CCOCC1
CC(=O)c1c(N2CCOCC2)nc2ccc(Cl)cc2c1-c1ccccc1
O=C(NCc1nnnn1-c1ccc(Cl)cc1)c1ccc([N+](=O)[O-])o1
O=C(CCC(=O)N1CCN(c2ccc(F)cc2)CC1)N1CCN(c2ccc(F)cc2)CC1
COc1cccc(-c2ccc(SCc3ccccn3)nn2)c1
CCC(C(=O)NC1CCCC1)n1c(-c2ccnc3ccccc23)nc2ccccc21 (stereo not drawn)
C=CCNC(=O)c1ccccc1CCc1ccccc1
C=CCN(CC(O)c1cccc([N+](=O)[O-])c1)C(C)CCc1ccccc1 (stereo not drawn)
CO[C@@H]1CN(C)C(=O)c2cc(NC(=O)C3CCCC3)ccc2OC[C@@H](C)N(C(=O)Nc2ccc(C(F)(F)F)cc2)C[C@H]1C
COc1ccc(OC)c(CN2CCCC(C(=O)c3ccccc3SC)C2)c1 (stereo not drawn)
CCN1CCN(c2c(Cl)cccc2NC(=O)c2ccc([N+](=O)[O-])o2)CC1
CCN(C(=O)CSc1cc(C)c2ccc(OC)cc2n1)C1CCS(=O)(=O)C1 (stereo not drawn)
Cc1noc(NS(=O)(=O)c2ccc(NC(=O)c3cc(-c4ccccc4Cl)nc4ccccc34)cc2)c1C
O=C(COC(=O)C1CC1)Nc1nc(-c2ccc(F)c(F)c2)cs1
